The assay addresses Group 10 secretory phospholipase A2 (Mus musculus) (UniProt Q9QXX3). The assay is described as follows: Secondary Assay for Inhibitors of Ubiquitin-specific Protease USP2a: PLA2 Counterscreen. From the text: NIH Molecular Libraries Screening Centers Network [MLSCN] NIH Chemical Genomics Center [NCGC] MLSCN Grant: XO1-MH079852-01 PI Name: Nicholson, Ben. Progenra Inc, Malvern, PA NCGC Assay Overview: Homeostasis of cellular proteins is maintained through a combination of synthesis and degradation. The pathway that accounts for the majority of protein degradation is the ubiquitin-proteasomal pathway. Ubiquitin (Ub) is highly conserved in all cells and the generation of a multi-Ub chain typically targets proteins for degradation by the proteasome. However, ubiquitination is highly reversible and dynamic. Deubiquitination, the reverse process, is catalyzed through the action of enzymes referred to as isopeptidases or deubiquitinating enzymes (DUBs). […]
NCGC Assay Protocol Summary: The assay buffer, prepared fresh at the day of the assay, contains 20mM Tris-HCl pH 8.0, 2mM CaCl2, 2mM beta-mercaptoethanol, 0.1% DMSO. […] Plates were read immediately on an Envision (Perkin Elmer) plate reader using wavelengths of Ex 460nm /Em 535nm. Then, the assay plates were incubated for 2.5 hours and read again on the Envision using the same settings. […] Concentration-response curves were fitted to the normalized data and the concentration-response curves were then classified based on curve quality (r2), response magnitude and degree of measured activity. The time zero reading was used to flag fluorescence artifacts. […]
(Counterscreens check selectivity or assay interference.)

Results filed as inconclusive are left out. Calls of active or inactive are those of the source. Calls follow the shape of the dose curve; as a rule, active = well fitted curve in the direction sought with a large enough effect; inconclusive = small, poorly fitted or top-dose-only effect, or another doubt; inactive = no such curve, though single readings can be large or run the other way.

Chain of Group 10 secretory phospholipase A2 (Mus musculus) (Q9QXX3 whole entry, looked up): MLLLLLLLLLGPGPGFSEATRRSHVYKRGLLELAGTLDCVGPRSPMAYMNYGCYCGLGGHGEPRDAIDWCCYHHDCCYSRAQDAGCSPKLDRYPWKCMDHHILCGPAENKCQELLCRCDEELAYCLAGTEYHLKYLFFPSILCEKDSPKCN

For `Cc1ccc2scc(N3CCN(C)CC3)c(=O)c2c1`, the result was inactive.

On to `CC1=NCCc2c1[nH]c1cc(O)ccc21`, for which the outcome was inactive.

Source of the values: PubChem BioAssay AID2278 (National Center for Advancing Translational Sciences (NCATS), 2010).
